Assay outcomes (PubChem BioAssay)
An excerpt weighted towards active compounds, which were near 31% of everything screened.
CYP2C9 activ = CYP2C9 (human) activation | P11712 | hit rate 1.4% among 96,000 | recombinant CYP2C9, luciferin-H conversion, luminescence; active compounds read high; factor 1 = untreated enzyme, 0 = blocked | activation factor at 5 µM | AID 1024;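 active = activation factor of 2 or more for CYP2C9 at a 5 µM dose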;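 also: 0 = sulfaphenazole-blocked wells and 1 = vehicle-only wells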
Target sequence (P11712 whole entry, looked up): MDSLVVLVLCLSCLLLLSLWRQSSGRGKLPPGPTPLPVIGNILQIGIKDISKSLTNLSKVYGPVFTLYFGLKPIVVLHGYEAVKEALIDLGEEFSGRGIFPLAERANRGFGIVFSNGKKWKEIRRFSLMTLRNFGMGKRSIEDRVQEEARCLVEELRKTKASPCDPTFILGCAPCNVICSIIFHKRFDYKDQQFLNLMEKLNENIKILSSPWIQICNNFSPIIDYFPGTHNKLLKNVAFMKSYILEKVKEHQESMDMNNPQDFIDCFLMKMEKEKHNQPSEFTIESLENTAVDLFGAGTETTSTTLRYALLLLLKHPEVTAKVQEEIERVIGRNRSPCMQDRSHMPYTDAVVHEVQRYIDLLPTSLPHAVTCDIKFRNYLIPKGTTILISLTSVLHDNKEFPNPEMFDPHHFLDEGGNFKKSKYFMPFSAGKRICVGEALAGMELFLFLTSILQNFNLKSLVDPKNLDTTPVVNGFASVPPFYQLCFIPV
PLAP act = human PLAP activation; P05187; purified PLAP enzyme, luminescent substrate read-out; active compounds read high; activation fold at 20 µM; hit rate 1.2% among 96,000; AID 696; in the data active = activation fold above about 2
CYP2C9 inhib = inhibitors of human CYP2C9. inhibition, % at 5 µM. P11712. hit rate 20% among 96,000. CYP2C9 Supersomes, luciferin-H conversion, luminescence;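 active = blocking of liver enzyme CYP2C9 beyond about 50% at 5 µM, limit read from the data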
CYP2C19 inhib = human CYP2C19 inhibition; P33261; CYP2C19 Supersomes, luciferin-H EGE luminescence, 30 min; inhibition, % at 5 µM; hit rate 21% among 96,000; AID 778;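 active = CYP2C19 inhibition above a set limit at 5 µM in the primary screen, cut at about 50% in these data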;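 also: plate controls were negative control wells for no effect and 2.5 mM tranylcypromine positive control for full effect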
CYP2C19 act = increases human CYP2C19 enzyme activity; recombinant CYP2C19, luciferin-H EGE luminescence; active compounds read high; 0 = fully inhibited enzyme, 1 = untreated enzyme; activation factor at 5 µM; 96,000 tested, under 10 active; AID 1025;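 active = activation factor of at least 2 at 5 µM in the primary screen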;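 also: 0 = wells with 2.5 mM tranylcypromine and 1 = vehicle-only wells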
Active calls of the source: *; · = no result shown.

SMILES | CYP2C9 activ | PLAP act | CYP2C9 inhib | CYP2C19 inhib | CYP2C19 act
CCCC(=O)Nc1cccc(NC(=O)c2ccc3c(c2)OCO3)c1 | 0.5 | 1.3 | 52* | 44 | 0.6
CC(=O)Nc1ccc(S(=O)(=O)NC2=C(N3CCN(c4ccc(F)cc4)CC3)C(=O)c3ccccc3C2=O)cc1 | 0.4 | 1.8 | 61* | 26 | 0.7
O=C1CC(N2CCC(Cc3ccccc3)CC2)C(=O)N1CCc1ccccc1 (stereo not drawn) | 0.8 | 1.6 | 16 | 26 | 0.7
N#CC1=C(N)Oc2n[nH]c(-c3ccccc3)c2C1c1ccncc1 (stereo not drawn) | 0.1 | 1.6 | 89* | 85* | 0.2
O=C1CSC(c2cn(-c3ccccc3)nc2-c2ccccc2)N1Cc1ccco1 (stereo not drawn) | 0 | 1.7 | 96* | 86* | 0.1
CCSc1nc2c(cnn2-c2ccc(C)cc2)c(=O)[nH]1 | 1.2 | 1.2 | -19 | 0 | 1
CCOC(=O)N1CCC(NC(=O)c2ccc(CS(=O)(=O)c3ccc(OC)cc3)o2)CC1 | 0.1 | 1 | 93* | -3 | 1
COc1ccc(S(=O)(=O)N2CCCC(C(=O)O)C2)cc1Cl (stereo not drawn) | 1.1 | 1 | -7 | 0 | 1
CSc1ncccc1C(=O)OCC(=O)NC(N)=O | 1.3 | 1.1 | -33 | -24 | 1.2
CC(C)C(C(=O)Nc1ccc(N2CCOCC2)cc1)N1C(=O)c2ccccc2C1=O (stereo not drawn) | 0.8 | 0.9 | 16 | 23 | 0.8
N/C(CC(=O)Nc1cccc(C(F)(F)F)c1)=N/O | 1 | 1 | 0 | 11 | 0.9
Cc1nc2ccccn2c1/C(O)=C1\C(=O)C(=O)N(CCCn2ccnc2)C1c1ccncc1 (stereo not drawn) | 0.8 | 1 | 24 | 7 | 0.9
CC(C)(C)C(=O)NC1CCN(S(=O)(=O)c2cccc(C(F)(F)F)c2)CC1 | 1.2 | 1.3 | -19 | 81* | 0.2
Cc1ccc(S(=O)(=O)N(CC(=O)N2CCOCC2)C2CCCCC2)cc1 | 0.9 | 1.6 | 9 | -1 | 1
Cn1cccc1Cc1nnc(SCC(=O)Nc2ccc(Cl)cc2)n1-c1ccc(F)cc1 | 0.4 | 1.6 | 58* | 54* | 0.5
CC1CN(C(=O)CN2C(=O)c3ccccc3C2=O)CC(C)O1 (stereo not drawn) | 1 | 0.9 | -1 | -3 | 1
O=C(Nc1ccc2c(c1)OCCO2)C1CCN(S(=O)(=O)c2ccc(Br)s2)CC1 | 1 | 1.2 | 0 | 49 | 0.5
COC(=O)CCN(C(=O)c1ccc(OC(C)=O)cc1)c1ccccn1 | 1.1 | 0.9 | -13 | -16 | 1.2
CN1CCN(C(=O)N2CCNC2=O)CC1 | 1.3 | 1.1 | -33 | -23 | 1.2
CCN1CCN(Cc2cc(=O)oc3cc4c(cc23)CCC4)CC1 | 0.8 | 1.4 | 18 | 38 | 0.6
Cn1c(Cc2ccccc2)nnc1SCC(=O)Nc1ccc2c(c1)OCCO2 | 0.3 | 1.4 | 74* | 75* | 0.3
CCOC(=O)NCC(C#CCN(CC)CC)N(CC)CC (stereo not drawn) | 1.1 | 1.1 | -10 | -6 | 1.1
Cc1cc2cc(CN(Cc3ccco3)S(=O)(=O)c3c(C)ccc4nsnc34)c(=O)[nH]c2cc1C | 1 | 1.1 | -3 | 8 | 0.9
CC1CCCCN1C(=O)CSc1nc2ccccc2n1CC(=O)N1CCc2ccccc21 (stereo not drawn) | 0 | 1.6 | 99* | 82* | 0.2
CC1CCCCN1C(=O)C12CCC(C)(C(=O)C1)C2(C)C (stereo not drawn) | 1 | 1.3 | 0 | -2 | 1
SMILES | CYP2C9 activ | PLAP act | CYP2C9 inhib | CYP2C19 inhib | CYP2C19 act
O=C(Nc1ccsc1C(=O)N1CCCCCC1)c1ccccc1 | 0.7 | 0.7 | 26 | 46 | 0.5
Cc1ccc(-c2c(C#N)c(N)n3c(nc4ccccc43)c2C#N)cc1 | 0.4 | 1.2 | 64* | 12 | 0.9
O=C(CN1C(=O)NC2(CCCc3ccccc32)C1=O)N1CCc2ccccc2C1 (stereo not drawn) | 0.4 | 1.5 | 59* | 54* | 0.5
Cc1ccc(/C=C/C(=O)N2CC(C)CC(C)C2)o1 (stereo not drawn) | 0.7 | 1 | 26 | 28 | 0.7
O=[N+]([O-])c1cc(C(F)(F)F)ccc1N/N=C/c1cc2ccccc2nc1Cl | 1 | 1 | -1 | -5 | 1
O=C(NC1CCCC1)C1CC(=O)N(CCc2ccccc2)C1 (stereo not drawn) | 0.9 | 1 | 10 | 16 | 0.8
O=C(O)Cn1c(SCCOc2ccccc2F)nc2ccccc21 | 0.3 | 1.1 | 70* | 8 | 0.9
Cc1cc(C)nc(NC(=O)NS(=O)(=O)N2CCCCCC2)n1 | 1.1 | 1.1 | -12 | -7 | 1.1
CCOC(=O)CSC1=C(C#N)C(c2ccc(Cl)cc2)C(C(=O)OC)C(=O)N1 (stereo not drawn) | 0.6 | 1.1 | 41 | 40 | 0.6
CCN1CCN(C(=O)CS(=O)(=O)Cc2nc(-c3ccc(C)cc3)oc2C)CC1 | 0.8 | 1.3 | 20 | 4 | 1
CC1CC(C)CN(S(=O)(=O)c2ccc(C(=O)Nc3sccc3C(N)=O)cc2)C1 (stereo not drawn) | 0.7 | 1.1 | 29 | -19 | 1.2
O=C(COC(=O)c1ccc(S(=O)(=O)NCc2ccco2)cc1)Nc1ccccc1OC(F)F | 0.2 | 1.2 | 76* | 5 | 1
COc1ccc(CNC(=S)Nc2cc(C)cc(C)c2)cc1 | 2* | 1.2 | -98 | 5 | 0.9
c1ccc(NC2=Nc3ccccc3CC2)cc1 | 0.8 | 0.9 | 18 | 68* | 0.3
CC(C)C(=O)Nc1cccc(C(=O)NCCc2ccc(S(N)(=O)=O)cc2)c1 | 0.3 | 1 | 75* | 6 | 0.9
Cc1nn(C)c(=O)n1-c1ccc(OCc2ccccc2)cc1 | 0.7 | 1.2 | 33 | 56* | 0.4
Cn1c(Cc2c[nH]c3ccccc23)n[nH]c1=S | 0.6 | 1.8 | 38 | 67* | 0.3
Cc1ccc(NC(=O)CC(O)(C(F)(F)F)C(F)(F)F)cc1 | 0.8 | 0.9 | 20 | 59* | 0.4
CC1CN(c2nc3c(c(=O)n(Cc4ccc(Cl)c(Cl)c4)c(=O)n3C)n2C)CC(C)O1 (stereo not drawn) | 0.8 | 1.6 | 24 | 0 | 1
O=C(Nc1ccncc1)c1cncc(Br)c1 | 0.7 | 0.9 | 30 | 87* | 0.1
CCOC(=O)c1c(C)n(C)c2ccc(OCCN(C)C)cc12 | 0.8 | 1.8 | 18 | 4 | 1
COc1cc(C(=O)Oc2ccccc2/C=N/NC(=O)c2ccc(C)cc2)cc(OC)c1OC | 0.4 | 1 | 59* | 33 | 0.7
S=C(NCc1cccnc1)Nc1ccc(Cl)c(Cl)c1 | 0 | 1 | 98* | 92* | 0.1
O=S(=O)(NC1CCCC1)c1cccc(S(=O)(=O)N2CCC(n3nnc4ccccc43)CC2)c1 | 0.3 | 1.3 | 72* | 75* | 0.3
O=C(C1CCCN1S(=O)(=O)c1cccc2cccnc12)N1CCN(c2ccccc2)CC1 (stereo not drawn) | 0.4 | 1.7 | 61* | 16 | 0.8
Cc1sc2nc(SCC(=O)N(C)C)[nH]c(=O)c2c1C | 0.5 | 1 | 54* | 34 | 0.7
